GPR151 ag: activates the human receptor GPR151; hit rate 1% among 650,000; Q8TDV0; PathHunter beta-arrestin GPR151 cells, luminescence; activation, % at 11.2 µM; in the data active = activation above about 4.9%
Target sequence (Q8TDV0 whole entry, looked up): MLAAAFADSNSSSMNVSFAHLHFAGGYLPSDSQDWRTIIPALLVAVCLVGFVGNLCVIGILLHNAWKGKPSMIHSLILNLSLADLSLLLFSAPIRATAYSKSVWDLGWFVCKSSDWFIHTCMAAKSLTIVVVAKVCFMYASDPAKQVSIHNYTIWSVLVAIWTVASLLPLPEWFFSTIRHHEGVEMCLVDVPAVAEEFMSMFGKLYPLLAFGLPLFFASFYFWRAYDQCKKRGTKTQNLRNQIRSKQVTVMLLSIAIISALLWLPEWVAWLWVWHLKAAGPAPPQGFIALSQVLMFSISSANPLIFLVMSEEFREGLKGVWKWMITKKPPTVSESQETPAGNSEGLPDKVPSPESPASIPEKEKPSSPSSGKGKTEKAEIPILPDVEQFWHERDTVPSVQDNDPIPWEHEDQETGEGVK
TEAD-YAP block: TEAD-YAP interaction inhibition | HEK-TIYL cells, TEAD-Gal4/YAP UAS-luciferase luminescence | inhibition, % at 9.12 µM | hit rate 1.4% among 640,000; in the data active = inhibition above about 32%
MITF inh: inhibitors of human MITF | AlphaScreen MITF homodimerization, bead proximity signal | inhibition, % at 2.6 µM | hit rate 0.91% among 650,000 | AID 1259374; in the data active = inhibition above about 50%
FBW7 act: activators of human E3 ligase FBW7; normalized activity (activation), % at 26.1 µM; AID 1259310; hit rate 0.13% among 650,000; AlphaScreen FBW7–phospho-cyclin E peptide binding, activator screen; in the data active = normalized activity above about 1.9%;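 note: purified mutant Fbw7 with reduced substrate affinity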
Each line names hits and unclear results; the compound was inactive in the other large screens; ! = a repeat was not active. In the library only some 3.5% were active in any assay of this set; here they are far more common.

CC1=C(C(=O)OC(C)C)C(c2cccc(Oc3ccccc3)c2)C(C(=O)OC(C)C)=C(C)N1	none
O=C(NCCc1cccc(F)c1)C1CC(Cc2ccc(F)cc2)=NO1 (stereo not drawn)	none
CCCC(=O)NC(c1ccc(Cl)cc1Cl)c1ccc2cccnc2c1O (stereo not drawn)	TEAD-YAP block 63.0
CN(C)N1C(N)=C(C#N)C(c2ccc(C(F)(F)F)cc2)C2=C1CCCC2=O (stereo not drawn)	FBW7 act 2.1
Cc1cc(=O)oc2c1ccc1oc(C(=O)c3ccc(Cl)cc3)c(-c3ccccc3)c12	TEAD-YAP block 63.2
O=[N+]([O-])c1ccc(OS(=O)(=O)c2ccc3ccccc3c2)c2ncccc12	TEAD-YAP block 48
CCOC(=O)c1c(C)n(-c2ccccc2)c2ccc(OC(=O)Cc3ccccc3)cc12	none
COc1ccc(OC)c(-c2nc(Nc3ccccc3F)sc2CC(=O)O)c1	none
NC(=O)COC(=O)c1ccc(S(=O)(=O)N2CCCc3ccccc32)cc1	none
CCOCC(=O)Nc1ccc(-c2cn3c(C)csc3n2)cc1	TEAD-YAP block 51.0
COc1nn(-c2nc(-c3ccco3)cc(C(F)(F)F)n2)cc1[N+](=O)[O-]	none
CN1CCN(C(=O)c2ccc(-c3nc(NC4CC4)c4ncn(-c5ccccc5)c4n3)cc2)CC1	TEAD-YAP block 41
CC(C)NC(=O)CNC(=O)COc1ccccc1	none
COC(=O)/C(=C/c1ccc(C)o1)NC(=O)c1ccccc1	none
Cc1nn2c(NCc3ccncc3)c3c(nc2c1-c1cccs1)CCC3	none
Cn1cccc1CN1CCN(Cc2ccc(Br)cc2)CC1	none
Cc1ccc(CNCc2ccc(N3CCOCC3)cc2)cc1	MITF inh 54.7
CN(C)c1ccc(C(=O)N2CCOCC2)cc1	none
CN1CCc2c(sc(NC(=O)c3cccc(Oc4ccccc4)c3)c2C(N)=O)C1	none
COc1ccc(COC(=O)C2=C(C)NC3=C(C(=O)CC(C)(C)C3)C2c2ccc(O)c(OC)c2)cc1 (stereo not drawn)	none
O=C(N/N=C/c1nc2ccccc2[nH]1)c1cccnc1	none
CCCCc1ccc(-c2csc(/C(C#N)=C\c3ccc(OCC)cc3)n2)cc1	none
Cc1ccc(C(=O)N/N=C\c2cccc(OC(=O)c3ccco3)c2)cn1	FBW7 act 2.2
CC(C)(C)c1ccc(C(=O)Nc2ccc(O)cc2C(=O)O)cc1	TEAD-YAP block 34
CN(C)CP(=O)(O)CCc1ccccc1	FBW7 act 5.1
CC(=O)Oc1ccc(C(=O)c2ccc(OC(C)=O)cc2)cc1	none
COc1ccc(NC(=S)Nc2cc(OC)c(OC)c(OC)c2)c(OC)c1	none
COc1cc(Nc2nc(-c3cccc(C(C)=O)c3)nc3nc[nH]c23)cc(OC)c1OC	FBW7 act 1.9
O=C1N/C(=C/c2cccc(F)c2)C(=O)N1Cc1ccc(Br)cc1	TEAD-YAP block 55.0
COc1ccc(CCNc2ncnc3c2oc2ccccc23)cc1OC	TEAD-YAP block 45.7
CCOC(=O)C1=C(CN2CCCc3ccccc32)NC(=O)NC1c1ccc(C)cc1 (stereo not drawn)	TEAD-YAP block 61.2
CSc1ccc2nc(Nc3nc(C)c(C(C)=O)s3)sc2c1	none
CCc1ccc(CN2CCN(C(=O)c3ccc(F)cc3)CC2)cc1	TEAD-YAP block 37
CC(=O)Nc1ccccc1Nc1cc(Nc2ccc3c(c2)CC(=O)N3)ncc1C(F)(F)F	TEAD-YAP block 40.6
CCN(C(=O)Cn1cnc2ccccc21)c1cccc2ccccc12	none
Nc1nc(Nc2ccc(Oc3ccccc3)cc2)cc(-c2ccccc2)n1	TEAD-YAP block 44.2
CCOc1ccc(C(C)=O)cc1CSc1nnc(Nc2ccccc2)s1	TEAD-YAP block 34.8
COc1ccc(Cl)cc1NC(=O)c1ccc(NC(=O)CCCC(=O)O)cc1	none
COc1cc(/C=N/NC(=O)c2cc(C)[nH]n2)c(Br)c(Br)c1O	none
O=C(CSc1cc(N2CCOCC2)ncn1)c1cccs1	TEAD-YAP block 73
CCN(CC)c1ccc2cc(I)c(=O)oc2c1	FBW7 act 2.9
CC(C)Cc1ccc(S(=O)(=O)Nc2ccc3c(c2)n(C)c(=O)n3C)cc1	TEAD-YAP block 33
O=C(O)CCCN1C(=O)/C(=C/c2ccccc2F)SC1=S	TEAD-YAP block 54
CCOc1ccc(NC(=O)NC(C(F)(F)F)C(F)(F)F)cc1	none
CCC(Sc1nnc2c3ccccc3n(C)c2n1)C(=O)Nc1ccc(S(N)(=O)=O)cc1 (stereo not drawn)	none
COc1ccc(CCNc2nc(-c3ccc(OC)nc3)nc3c2ncn3-c2ccsc2)cc1	TEAD-YAP block 46
Cc1ccc(C(=O)Nc2ccc(O)cc2C(=O)O)cc1[N+](=O)[O-]	MITF inh 80
CCOC(=O)c1cnc(Nc2nc3ccccc3o2)nc1C	TEAD-YAP block 43.5
COc1ccccc1NC(=O)c1c(Cl)nc(Cl)c(Cl)c1Cl	TEAD-YAP block 63.5
NS(=O)(=O)c1cccc(NS(=O)(=O)c2cccc([N+](=O)[O-])c2)c1	FBW7 act 4.6
Brc1ccc(-n2cc(-c3ccccc3)c3c(N4CCN(c5ccccc5)CC4)ncnc32)cc1	none
O=C(CCc1ccccn1)N1CCCC(CO)(Cc2ccccc2)C1 (stereo not drawn)	none
Cc1cc(C)cc(-n2nc3c(c2NC(=O)c2cccc(Br)c2)CSC3)c1	none
Cc1ccc(C(=O)c2cccc(N)c2)cc1C	TEAD-YAP block 56.6
C=CCn1c(C)cc(C(=O)CSc2nc3ccccc3[nH]2)c1C	TEAD-YAP block 53
O=C(O)Cn1cccc([N+](=O)[O-])c1=O	none
CN1C(=N)N(c2nc(N(C)C)nc(N(C)C)n2)CC1=O	none
O=C(Nc1ccc(Br)cc1)c1ccc(F)c(S(=O)(=O)NCc2cccs2)c1	TEAD-YAP block 60.4
Nc1nc2ccccc2n1C(=O)c1ccc(Cl)cc1	TEAD-YAP block 71
Cc1cccc(OCC(=O)Nc2sc3c(c2C(N)=O)CCCC3)c1C	none
Cc1nn(CC(=O)OCc2cc(=O)oc3ccc4ccccc4c23)c(C)c1[N+](=O)[O-]	none
CC(=O)N/C(=C\c1ccccc1)C(=O)NCC1COc2ccccc2O1 (stereo not drawn)	none
Cc1cc(C(=O)N/N=C/c2cc(N=Nc3ccccc3)ccc2O)n[nH]1	TEAD-YAP block 61.6
COC(=O)c1ccc(NS(=O)(=O)c2ccc(OC)cc2)cc1	none
CC(=O)c1cccc(-c2nc(NCCc3ccc(O)cc3)c3ncn(-c4ccsc4)c3n2)c1	TEAD-YAP block 82
Oc1cccc(-c2cnc3c(Nc4ccc5[nH]ccc5c4)nccn23)c1	TEAD-YAP block 97
O=C(Nc1ccc(Cl)cc1)c1cc(S(=O)(=O)NCCC2=CCCCC2)ccc1F	none
CCCN(CCC)C1=CC(=[N+]2CCCC2)CC(C)(C)C1	TEAD-YAP block 68.7
CCOC(=O)c1c(NC(=O)CC)sc2c1CCC/C2=N/OC(C)=O	none
Clc1ccc2nc(-c3ccccc3)cn2c1	TEAD-YAP block 77
C=CCn1c(=NC(=O)CCC)sc2cccc(OC)c21	none
COc1cc(C2C(C#N)=C(N)N(c3ccc(C)cc3)C3=C2C(=O)CCC3)cc(OC)c1OC (stereo not drawn)	TEAD-YAP block 61
N#CC1=C(N)Oc2cc3ccccc3cc2C1c1ccc(F)cc1 (stereo not drawn)	TEAD-YAP block 47.0
C=CCc1cc(C)ccc1OCCN1CCCC1	none
c1ccc(Nc2nc(N3CCc4ccccc4C3)nc3c2ncn3C2CCCCC2)cc1	TEAD-YAP block 32
CC(=O)NC(=O)c1cc2ccccc2oc1=Nc1ccc(C)cc1	TEAD-YAP block 35
COc1ccc(Nc2nc(NCc3ccccc3)c3ccccc3n2)cc1	TEAD-YAP block 44
COc1cc2c(cc1OC)C(C(=O)N1CCCCC1)C1c3ccccc3CCN1C2=O (stereo not drawn)	FBW7 act 1.9
Cc1cnc(N2CCCC2CO)nc1NCc1ccccc1 (stereo not drawn)	TEAD-YAP block 49.9
Cn1ncc([N+](=O)[O-])c1C(=O)n1cccn1	none
Fc1cccc(/C=N/N2CCN(Cc3ccccc3)CC2)c1	none
Cc1ccc([N+](=O)[O-])cc1N1C(=O)C2CC=C(Cl)CC2C1=O (stereo not drawn)	none

Screening data from PubChem.
